Assay results: the supplement of paper PMC11732987, “Enantioselective OTUD7B fragment discovery through chemoproteomics screening and high-throughput optimisation” (Communications Chemistry, 2025)

Assays:
Assay in all cases: log2 ratio of Biotin-Ahx-Ub-VS probe labelling (fragment/DMSO); higher = less target engagement (more negative = stronger competition), active = hit call of the paper (q ≤ 0.05, log2 ratio ≤ -1)
Conditions in all cases: compound concentration: 200 uM; treatment time: 3 h
[1] = molecular target: T1, USP42 (UniProt Q9H9J4)
T1 sequence (whole entry): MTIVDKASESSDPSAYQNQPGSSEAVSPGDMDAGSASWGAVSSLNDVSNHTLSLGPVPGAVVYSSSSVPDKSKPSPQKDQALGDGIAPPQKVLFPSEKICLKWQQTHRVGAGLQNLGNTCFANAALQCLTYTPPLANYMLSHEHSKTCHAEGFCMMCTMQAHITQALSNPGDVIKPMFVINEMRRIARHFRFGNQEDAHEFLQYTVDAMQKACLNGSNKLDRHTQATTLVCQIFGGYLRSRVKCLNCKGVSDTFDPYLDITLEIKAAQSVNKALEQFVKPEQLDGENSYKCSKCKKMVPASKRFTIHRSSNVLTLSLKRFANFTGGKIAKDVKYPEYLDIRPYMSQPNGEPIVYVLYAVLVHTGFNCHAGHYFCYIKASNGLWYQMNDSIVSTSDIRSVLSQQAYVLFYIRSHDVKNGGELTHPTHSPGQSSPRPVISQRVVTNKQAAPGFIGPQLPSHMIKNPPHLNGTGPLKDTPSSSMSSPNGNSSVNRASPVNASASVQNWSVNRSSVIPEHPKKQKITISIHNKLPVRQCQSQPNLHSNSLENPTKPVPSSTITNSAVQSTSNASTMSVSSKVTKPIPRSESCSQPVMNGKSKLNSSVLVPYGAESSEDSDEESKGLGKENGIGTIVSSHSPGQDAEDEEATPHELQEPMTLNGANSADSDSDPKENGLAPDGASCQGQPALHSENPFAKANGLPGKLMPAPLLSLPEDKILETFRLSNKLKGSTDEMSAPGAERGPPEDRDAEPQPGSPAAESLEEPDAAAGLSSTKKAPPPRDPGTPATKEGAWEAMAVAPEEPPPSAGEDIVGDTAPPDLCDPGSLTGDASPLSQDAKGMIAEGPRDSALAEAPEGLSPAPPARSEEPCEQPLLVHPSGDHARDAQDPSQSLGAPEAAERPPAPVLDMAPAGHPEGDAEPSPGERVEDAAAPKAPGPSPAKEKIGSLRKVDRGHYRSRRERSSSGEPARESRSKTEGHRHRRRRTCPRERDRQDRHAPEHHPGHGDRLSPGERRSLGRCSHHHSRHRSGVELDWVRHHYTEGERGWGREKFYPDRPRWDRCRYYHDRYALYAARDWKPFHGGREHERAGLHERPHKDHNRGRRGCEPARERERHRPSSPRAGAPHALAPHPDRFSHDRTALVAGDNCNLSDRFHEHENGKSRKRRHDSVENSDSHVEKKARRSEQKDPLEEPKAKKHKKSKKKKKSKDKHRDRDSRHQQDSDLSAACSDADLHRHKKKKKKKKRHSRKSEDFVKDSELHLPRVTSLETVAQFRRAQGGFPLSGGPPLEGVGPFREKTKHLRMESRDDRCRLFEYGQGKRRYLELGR
Summary of the method: (§1)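 Average log2 ratios of fragment over vehicle were obtained by unpaired t-test from global-median-normalised Spectronaut label-free quantities. Proteins with ≥2 unique peptides were included. HEK293T lysate (495 µg per sample) was treated in triplicate with fragment at 200 µM or vehicle for 3 h, then with Biotin-Ahx-Ub-VS at 0.5 µM final for 1 h, and labelled DUBs were NeutrAvidin-enriched and run by diaPASEF LC-MS/MS.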

[2] = molecular target: USP46 (UniProt P62068)
Sequence of USP46 (P62068 whole entry): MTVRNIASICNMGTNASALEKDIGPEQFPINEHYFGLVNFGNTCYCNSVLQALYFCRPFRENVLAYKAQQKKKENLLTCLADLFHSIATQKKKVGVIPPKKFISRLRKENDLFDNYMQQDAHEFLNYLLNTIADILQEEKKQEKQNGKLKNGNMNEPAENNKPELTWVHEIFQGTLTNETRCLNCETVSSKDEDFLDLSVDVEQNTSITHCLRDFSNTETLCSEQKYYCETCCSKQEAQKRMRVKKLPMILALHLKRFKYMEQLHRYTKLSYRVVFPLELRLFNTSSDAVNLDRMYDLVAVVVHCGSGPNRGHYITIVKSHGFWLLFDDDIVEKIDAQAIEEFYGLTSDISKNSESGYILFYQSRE
Summary of the method: as §1

[3] = molecular target: T2, USP47 (UniProt Q96K76)
T2 sequence (whole entry): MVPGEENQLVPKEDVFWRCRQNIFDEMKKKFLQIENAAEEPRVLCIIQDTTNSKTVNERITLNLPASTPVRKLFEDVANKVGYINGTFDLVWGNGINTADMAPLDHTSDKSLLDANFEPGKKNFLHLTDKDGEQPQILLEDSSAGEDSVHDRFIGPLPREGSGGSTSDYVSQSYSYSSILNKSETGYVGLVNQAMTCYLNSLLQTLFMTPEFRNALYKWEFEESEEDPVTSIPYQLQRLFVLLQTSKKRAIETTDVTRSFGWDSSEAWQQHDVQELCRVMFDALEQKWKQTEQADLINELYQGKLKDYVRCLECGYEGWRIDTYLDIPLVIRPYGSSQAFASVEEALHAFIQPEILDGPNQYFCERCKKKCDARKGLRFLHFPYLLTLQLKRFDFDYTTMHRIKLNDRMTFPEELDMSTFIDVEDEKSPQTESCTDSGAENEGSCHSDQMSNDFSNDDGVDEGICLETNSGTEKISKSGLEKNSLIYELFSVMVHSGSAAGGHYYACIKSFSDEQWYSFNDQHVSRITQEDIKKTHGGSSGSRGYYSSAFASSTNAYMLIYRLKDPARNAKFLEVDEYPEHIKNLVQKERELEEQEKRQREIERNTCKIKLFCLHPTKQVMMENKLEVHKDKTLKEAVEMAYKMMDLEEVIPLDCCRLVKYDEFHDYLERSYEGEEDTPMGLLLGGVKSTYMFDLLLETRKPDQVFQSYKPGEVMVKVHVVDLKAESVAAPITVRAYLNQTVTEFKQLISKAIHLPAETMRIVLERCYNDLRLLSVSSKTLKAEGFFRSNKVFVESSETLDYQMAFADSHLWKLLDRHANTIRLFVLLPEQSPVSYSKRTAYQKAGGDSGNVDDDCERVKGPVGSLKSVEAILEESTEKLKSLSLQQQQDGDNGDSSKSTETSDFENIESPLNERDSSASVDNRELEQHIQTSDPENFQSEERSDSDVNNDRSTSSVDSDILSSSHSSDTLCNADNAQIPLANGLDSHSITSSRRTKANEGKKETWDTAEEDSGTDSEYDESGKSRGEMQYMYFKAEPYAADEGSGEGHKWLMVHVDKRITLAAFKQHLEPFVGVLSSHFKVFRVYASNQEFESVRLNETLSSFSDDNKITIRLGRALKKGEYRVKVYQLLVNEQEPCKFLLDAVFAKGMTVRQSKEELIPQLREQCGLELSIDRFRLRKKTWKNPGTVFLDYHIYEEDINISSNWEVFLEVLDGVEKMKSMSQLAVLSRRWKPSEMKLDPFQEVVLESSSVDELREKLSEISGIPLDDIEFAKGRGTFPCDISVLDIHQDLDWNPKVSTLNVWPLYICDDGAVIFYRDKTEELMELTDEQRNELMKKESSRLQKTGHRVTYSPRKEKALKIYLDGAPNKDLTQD
Summary of the method: as §1

[4] = molecular target: T3, USP48 (UniProt Q86UV5)
T3 sequence (whole entry): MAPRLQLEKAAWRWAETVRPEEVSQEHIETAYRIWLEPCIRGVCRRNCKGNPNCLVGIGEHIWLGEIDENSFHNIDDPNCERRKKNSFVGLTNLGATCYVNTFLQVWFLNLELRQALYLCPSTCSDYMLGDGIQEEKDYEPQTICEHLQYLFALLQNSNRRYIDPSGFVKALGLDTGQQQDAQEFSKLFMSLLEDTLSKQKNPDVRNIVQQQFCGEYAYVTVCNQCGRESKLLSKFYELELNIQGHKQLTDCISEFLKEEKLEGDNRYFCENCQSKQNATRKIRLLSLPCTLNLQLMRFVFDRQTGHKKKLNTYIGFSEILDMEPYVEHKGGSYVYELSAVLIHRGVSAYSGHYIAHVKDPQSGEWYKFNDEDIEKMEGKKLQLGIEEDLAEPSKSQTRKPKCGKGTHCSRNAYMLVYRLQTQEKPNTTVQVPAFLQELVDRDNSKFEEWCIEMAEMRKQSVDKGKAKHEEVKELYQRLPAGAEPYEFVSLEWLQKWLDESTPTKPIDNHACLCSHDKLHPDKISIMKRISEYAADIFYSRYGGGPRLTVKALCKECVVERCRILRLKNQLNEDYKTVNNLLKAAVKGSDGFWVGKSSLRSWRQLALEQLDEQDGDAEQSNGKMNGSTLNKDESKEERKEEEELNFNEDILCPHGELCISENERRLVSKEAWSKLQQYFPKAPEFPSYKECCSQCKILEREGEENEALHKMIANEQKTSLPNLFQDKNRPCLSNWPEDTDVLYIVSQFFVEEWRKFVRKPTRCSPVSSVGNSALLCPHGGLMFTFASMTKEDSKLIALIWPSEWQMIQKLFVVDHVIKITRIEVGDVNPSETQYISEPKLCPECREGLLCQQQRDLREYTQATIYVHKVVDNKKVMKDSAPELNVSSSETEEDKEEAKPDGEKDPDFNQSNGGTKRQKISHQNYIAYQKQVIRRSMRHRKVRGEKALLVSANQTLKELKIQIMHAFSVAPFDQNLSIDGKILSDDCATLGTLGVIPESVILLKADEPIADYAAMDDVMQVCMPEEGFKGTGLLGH
Summary of the method: as §1

[5] = molecular target: T4, USP5 (UniProt P45974)
T4 sequence (whole entry): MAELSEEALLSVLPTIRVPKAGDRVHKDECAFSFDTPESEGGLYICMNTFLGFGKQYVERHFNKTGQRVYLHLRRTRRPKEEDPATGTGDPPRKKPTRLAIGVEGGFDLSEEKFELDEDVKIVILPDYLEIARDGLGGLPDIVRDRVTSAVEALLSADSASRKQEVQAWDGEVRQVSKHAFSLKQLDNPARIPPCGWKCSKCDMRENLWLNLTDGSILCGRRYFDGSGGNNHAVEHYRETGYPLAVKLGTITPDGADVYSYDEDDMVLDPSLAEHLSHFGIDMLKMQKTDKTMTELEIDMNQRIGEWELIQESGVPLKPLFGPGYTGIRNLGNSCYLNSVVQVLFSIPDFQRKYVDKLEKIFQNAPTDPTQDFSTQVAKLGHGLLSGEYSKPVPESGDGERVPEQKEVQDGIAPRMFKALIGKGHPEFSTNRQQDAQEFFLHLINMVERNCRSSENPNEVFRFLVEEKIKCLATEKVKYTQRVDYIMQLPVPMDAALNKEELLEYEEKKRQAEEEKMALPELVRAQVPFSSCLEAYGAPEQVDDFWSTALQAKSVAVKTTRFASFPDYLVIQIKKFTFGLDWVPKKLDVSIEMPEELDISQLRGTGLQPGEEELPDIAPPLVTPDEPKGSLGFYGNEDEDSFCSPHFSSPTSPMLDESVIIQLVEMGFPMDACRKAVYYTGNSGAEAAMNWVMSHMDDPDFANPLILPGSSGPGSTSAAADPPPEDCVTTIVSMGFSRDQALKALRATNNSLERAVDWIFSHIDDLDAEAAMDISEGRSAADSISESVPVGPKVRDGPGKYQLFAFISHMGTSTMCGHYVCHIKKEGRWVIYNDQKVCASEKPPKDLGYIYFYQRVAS
Summary of the method: as §1

[6] = molecular target: USP54 (UniProt Q70EL1)
Summary of the method: as §1

[7] = molecular target: USP7 (UniProt Q93009)
Sequence of USP7 (Q93009 whole entry, looked up): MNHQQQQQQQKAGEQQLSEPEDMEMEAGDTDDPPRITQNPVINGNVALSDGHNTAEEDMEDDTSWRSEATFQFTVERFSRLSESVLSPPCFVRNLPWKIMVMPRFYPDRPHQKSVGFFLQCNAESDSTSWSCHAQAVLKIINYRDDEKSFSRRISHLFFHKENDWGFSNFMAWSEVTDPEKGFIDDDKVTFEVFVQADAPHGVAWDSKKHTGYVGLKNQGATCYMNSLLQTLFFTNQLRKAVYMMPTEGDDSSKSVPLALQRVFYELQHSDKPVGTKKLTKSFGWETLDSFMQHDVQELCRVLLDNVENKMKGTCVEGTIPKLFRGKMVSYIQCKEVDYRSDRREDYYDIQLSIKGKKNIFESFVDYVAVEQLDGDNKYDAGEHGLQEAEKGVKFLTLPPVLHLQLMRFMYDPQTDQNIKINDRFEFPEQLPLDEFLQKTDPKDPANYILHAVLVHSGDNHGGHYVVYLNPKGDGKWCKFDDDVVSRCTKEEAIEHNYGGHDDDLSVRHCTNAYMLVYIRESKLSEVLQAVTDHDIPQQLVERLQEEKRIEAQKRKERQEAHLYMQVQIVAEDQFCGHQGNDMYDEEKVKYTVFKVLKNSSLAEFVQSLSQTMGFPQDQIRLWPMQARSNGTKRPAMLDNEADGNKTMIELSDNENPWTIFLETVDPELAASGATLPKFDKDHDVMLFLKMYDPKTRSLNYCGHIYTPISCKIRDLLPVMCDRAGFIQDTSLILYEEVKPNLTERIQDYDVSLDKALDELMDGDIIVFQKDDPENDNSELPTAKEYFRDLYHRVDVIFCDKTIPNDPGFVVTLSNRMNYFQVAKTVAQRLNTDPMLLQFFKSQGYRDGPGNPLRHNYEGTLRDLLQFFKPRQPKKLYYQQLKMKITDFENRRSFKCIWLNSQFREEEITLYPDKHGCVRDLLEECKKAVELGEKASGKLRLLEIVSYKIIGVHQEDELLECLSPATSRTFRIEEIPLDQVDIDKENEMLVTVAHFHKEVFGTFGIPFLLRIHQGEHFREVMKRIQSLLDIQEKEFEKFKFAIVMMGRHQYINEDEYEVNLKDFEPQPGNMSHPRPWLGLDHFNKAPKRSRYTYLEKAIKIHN
Summary of the method: as §1

[8] = molecular target: T5, USP8 (UniProt P40818)
T5 sequence (whole entry): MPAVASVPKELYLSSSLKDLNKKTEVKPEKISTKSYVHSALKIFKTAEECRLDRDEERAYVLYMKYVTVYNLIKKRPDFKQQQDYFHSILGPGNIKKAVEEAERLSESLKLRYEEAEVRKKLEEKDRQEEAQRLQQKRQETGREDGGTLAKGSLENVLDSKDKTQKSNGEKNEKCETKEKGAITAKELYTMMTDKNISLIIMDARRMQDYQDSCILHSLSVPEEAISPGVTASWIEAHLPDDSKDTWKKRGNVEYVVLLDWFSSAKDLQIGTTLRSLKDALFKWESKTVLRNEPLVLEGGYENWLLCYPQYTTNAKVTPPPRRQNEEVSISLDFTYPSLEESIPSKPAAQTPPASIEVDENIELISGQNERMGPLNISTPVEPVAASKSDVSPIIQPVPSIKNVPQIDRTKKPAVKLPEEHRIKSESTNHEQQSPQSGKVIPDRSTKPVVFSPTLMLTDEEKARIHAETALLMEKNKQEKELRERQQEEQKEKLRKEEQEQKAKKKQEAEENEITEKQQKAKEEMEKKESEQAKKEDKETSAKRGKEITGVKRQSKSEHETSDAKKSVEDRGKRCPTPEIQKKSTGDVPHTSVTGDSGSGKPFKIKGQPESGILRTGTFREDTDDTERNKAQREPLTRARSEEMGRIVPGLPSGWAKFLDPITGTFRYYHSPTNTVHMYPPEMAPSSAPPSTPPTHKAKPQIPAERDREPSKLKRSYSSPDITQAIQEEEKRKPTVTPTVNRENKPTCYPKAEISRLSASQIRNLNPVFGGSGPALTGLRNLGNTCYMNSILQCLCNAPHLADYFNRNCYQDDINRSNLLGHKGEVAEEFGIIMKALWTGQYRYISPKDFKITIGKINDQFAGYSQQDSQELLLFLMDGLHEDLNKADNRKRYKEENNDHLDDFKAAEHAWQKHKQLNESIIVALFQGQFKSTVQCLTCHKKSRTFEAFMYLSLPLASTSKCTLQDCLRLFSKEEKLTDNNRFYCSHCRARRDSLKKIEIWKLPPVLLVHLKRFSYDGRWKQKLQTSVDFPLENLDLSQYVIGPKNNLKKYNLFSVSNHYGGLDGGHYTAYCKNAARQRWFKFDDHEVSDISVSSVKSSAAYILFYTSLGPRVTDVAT
Summary of the method: as §1

[9] = molecular target: USP9X (UniProt Q93008)
Sequence of USP9X (Q93008 whole entry): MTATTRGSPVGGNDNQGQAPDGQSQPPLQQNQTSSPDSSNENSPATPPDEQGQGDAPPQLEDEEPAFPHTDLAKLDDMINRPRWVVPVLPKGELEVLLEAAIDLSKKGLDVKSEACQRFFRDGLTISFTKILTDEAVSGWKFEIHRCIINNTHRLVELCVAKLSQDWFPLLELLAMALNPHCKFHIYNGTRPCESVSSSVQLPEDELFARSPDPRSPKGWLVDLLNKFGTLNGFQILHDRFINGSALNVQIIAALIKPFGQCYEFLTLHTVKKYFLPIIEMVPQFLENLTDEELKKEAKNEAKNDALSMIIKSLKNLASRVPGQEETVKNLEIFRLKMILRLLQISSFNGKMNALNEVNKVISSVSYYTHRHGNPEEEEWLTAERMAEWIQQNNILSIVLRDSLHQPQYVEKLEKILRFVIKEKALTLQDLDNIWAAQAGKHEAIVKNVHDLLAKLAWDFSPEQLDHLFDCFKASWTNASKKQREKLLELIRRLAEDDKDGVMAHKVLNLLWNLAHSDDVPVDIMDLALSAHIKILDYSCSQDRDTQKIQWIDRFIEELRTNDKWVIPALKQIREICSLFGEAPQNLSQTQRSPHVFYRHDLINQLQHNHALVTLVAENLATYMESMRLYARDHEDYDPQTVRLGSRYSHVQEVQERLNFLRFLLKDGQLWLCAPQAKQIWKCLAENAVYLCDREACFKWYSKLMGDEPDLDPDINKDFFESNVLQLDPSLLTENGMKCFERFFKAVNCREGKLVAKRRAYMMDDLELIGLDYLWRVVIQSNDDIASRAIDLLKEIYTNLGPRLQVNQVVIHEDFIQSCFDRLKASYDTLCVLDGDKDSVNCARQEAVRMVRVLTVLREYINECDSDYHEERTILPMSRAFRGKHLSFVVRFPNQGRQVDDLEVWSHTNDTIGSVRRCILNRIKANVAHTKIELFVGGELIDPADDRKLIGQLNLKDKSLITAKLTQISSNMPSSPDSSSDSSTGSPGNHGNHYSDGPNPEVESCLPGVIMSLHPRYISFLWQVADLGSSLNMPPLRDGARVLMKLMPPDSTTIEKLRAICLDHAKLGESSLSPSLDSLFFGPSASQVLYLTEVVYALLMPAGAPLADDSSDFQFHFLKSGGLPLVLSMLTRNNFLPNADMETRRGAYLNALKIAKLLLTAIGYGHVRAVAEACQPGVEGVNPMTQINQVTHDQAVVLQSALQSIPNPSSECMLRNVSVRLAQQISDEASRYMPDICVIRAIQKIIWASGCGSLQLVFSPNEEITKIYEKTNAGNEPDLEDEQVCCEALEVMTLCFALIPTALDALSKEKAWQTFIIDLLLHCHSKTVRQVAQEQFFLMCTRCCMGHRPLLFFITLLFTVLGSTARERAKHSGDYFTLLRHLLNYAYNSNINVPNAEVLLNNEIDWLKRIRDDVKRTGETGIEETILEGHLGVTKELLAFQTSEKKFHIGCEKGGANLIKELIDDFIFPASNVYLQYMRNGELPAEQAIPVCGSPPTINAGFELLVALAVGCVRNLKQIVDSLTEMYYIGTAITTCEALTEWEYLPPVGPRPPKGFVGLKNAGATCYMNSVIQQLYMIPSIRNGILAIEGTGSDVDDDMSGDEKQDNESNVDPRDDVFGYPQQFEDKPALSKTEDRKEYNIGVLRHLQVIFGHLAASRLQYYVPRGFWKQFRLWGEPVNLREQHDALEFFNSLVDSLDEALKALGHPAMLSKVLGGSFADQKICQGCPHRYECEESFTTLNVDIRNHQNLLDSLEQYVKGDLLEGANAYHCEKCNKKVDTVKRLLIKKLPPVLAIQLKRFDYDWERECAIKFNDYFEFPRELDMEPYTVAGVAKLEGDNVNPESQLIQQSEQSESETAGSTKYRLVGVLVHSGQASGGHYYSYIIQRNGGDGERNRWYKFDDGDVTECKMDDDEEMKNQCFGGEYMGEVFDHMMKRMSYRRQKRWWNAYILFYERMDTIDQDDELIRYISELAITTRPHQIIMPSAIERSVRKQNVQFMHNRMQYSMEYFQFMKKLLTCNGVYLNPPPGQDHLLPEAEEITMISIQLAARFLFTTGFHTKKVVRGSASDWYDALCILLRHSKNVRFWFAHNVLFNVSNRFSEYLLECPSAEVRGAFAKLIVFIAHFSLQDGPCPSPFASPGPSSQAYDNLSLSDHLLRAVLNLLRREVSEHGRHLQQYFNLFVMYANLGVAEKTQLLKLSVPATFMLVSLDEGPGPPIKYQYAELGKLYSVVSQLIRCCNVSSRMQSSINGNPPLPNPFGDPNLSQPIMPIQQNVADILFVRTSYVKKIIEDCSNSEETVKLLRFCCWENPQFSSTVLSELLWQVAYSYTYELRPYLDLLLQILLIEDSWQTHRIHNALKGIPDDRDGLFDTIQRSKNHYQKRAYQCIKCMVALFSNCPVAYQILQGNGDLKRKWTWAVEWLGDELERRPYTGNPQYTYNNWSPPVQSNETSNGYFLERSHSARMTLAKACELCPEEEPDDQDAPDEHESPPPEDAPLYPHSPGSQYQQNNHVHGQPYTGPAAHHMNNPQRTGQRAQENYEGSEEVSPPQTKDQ
Summary of the method: as §1

[10] = molecular target: UniProt O00487
Sequence of UniProt O00487 (O00487 whole entry): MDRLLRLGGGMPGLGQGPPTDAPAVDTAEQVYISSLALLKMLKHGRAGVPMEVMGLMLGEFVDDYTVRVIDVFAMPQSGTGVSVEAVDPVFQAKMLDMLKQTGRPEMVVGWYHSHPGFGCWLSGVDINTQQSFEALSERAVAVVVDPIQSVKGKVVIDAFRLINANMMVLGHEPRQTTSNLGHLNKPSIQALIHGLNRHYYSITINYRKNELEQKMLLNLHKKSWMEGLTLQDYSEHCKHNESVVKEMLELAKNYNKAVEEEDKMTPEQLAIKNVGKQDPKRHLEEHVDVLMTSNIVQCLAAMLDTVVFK
Summary of the method: as §1

Measured: log2 ratio of Biotin-Ahx-Ub-VS probe labelling

O=C(CCl)NC1CCC(C(F)(F)F)CC1 (stereo not given)
inactive: [1] 0.589 | [2] -0.0439 | [3] -0.0726 | [4] -0.174 | [5] -0.36 | [6] 0.0395 | [7] -0.303 | [8] -0.0509 | [9] -0.178 | [10] -0.185
